Source: PubChem BioAssay (National Center for Advancing Translational Sciences (NCATS))
Rows were chosen to be rich in hits. Some 2.4% of all compounds tested hit in one or more screens of this group.
POLI inh – qHTS for Inhibitors of Polymerase Iota | Pol iota fluorescent replication assay, 10 min | Potency, µM (series often up to 115 µM), inactives show at the highest dose activity, negative = inhibition, actives largely listed as inhibitors | 390,000 tested, 1% active | AID 588590, 2011; also: potency is read from the fitted curve at half-maximal effect
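Pol iota at 10 nM preincubated 15 min with compounds at room temperature; reaction started with fluorescent substrate, 50 nM final. Fluorescence read kinetically at 0 and 10 min; buffer-only wells as negative control.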
WRN helicase inh – qHTS for Inhibitors of WRN Helicase | WRN helicase unwinding, fluorescent forked duplex, kinetic | Potency, µM (series often up to 114 µM), for the others: at the highest dose activity change, negative = inhibition, usual class: inhibitors | 360,000 tested, 0.46% active | AID 651768, 2012; also: potency is read from the fitted curve at half-maximal effect; % is scaled to controls: 0 for no effect and ±100 for the full control effect; nearly all actives have a fitted effect of over 55% in size
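Kinetic red-fluorescence monitoring (525/598 nm) tracks WRN helicase activity after 100 nM fluorophore-quencher forked duplex and 2 mM ATP are added to 20 nM enzyme pretreated 15 min at room temperature with compound.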
Pol kappa inh-1 – qHTS for Inhibitors of Polymerase Kappa; DNA polymerase kappa (Homo sapiens), Q9UBT6; purified Pol kappa, fluorescent DNA synthesis assay, 10 min; Potency, µM (doses to about 107 µM), inactives show at the top dose activity, negative = inhibition, hits mostly inhibitors; 400,000 tested, 0.53% active; AID 588579, 2011; also: potency is read from the fitted curve at half-maximal effect; % is scaled to controls: 0 for no effect and ±100 for the full control effect
Target sequence (Q9UBT6 whole entry, looked up): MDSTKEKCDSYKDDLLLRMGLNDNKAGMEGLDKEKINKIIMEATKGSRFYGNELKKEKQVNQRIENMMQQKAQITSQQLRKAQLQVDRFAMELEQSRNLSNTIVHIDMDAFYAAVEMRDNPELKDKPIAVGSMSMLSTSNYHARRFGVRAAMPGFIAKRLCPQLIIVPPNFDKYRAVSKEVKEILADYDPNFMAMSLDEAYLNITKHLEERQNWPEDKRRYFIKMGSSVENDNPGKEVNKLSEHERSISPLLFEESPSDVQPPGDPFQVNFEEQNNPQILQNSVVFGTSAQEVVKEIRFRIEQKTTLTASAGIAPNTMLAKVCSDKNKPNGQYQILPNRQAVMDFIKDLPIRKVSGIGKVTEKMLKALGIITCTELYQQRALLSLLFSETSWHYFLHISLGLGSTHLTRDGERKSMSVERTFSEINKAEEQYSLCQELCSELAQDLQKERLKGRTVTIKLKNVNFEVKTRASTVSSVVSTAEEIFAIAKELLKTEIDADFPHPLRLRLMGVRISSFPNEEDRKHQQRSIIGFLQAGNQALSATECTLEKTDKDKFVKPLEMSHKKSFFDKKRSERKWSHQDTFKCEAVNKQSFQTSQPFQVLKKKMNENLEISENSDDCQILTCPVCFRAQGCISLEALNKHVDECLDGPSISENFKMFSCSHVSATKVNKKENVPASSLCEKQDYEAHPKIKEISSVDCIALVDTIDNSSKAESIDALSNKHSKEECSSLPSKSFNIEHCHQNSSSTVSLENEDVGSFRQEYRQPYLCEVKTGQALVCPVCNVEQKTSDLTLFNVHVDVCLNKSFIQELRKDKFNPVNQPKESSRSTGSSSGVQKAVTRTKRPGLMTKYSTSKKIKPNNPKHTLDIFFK
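Readout: fluorescence, taken kinetically at 0 and 10 min. Conditions: 10 nM Pol kappa, 15 min RT compound preincubation, 50 nM substrate final. Controls: enzyme-free buffer wells.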
FEN1 inhibitor – qHTS Assay for the Inhibitors of Human Flap endonuclease 1 (FEN1); P39748; Recombinant FEN1 flap cleavage, fluorescence, 15 min; Potency, µM (highest dose often 114 µM), without a hit: top-dose activity change, negative = inhibition, most hits filed as inhibitors; 390,000 tested, 0.35% active; AID 588795, 2011; also: potency is read from the fitted curve at half-maximal effect; % is scaled to controls: 0 for no effect and ±100 for the full control effect; nearly all actives have a fitted effect of over 65% in size
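FEN1 at 10 nM, compound pretreatment for 15 min (room temperature), 50 nM final substrate to initiate; endpoint reads at 0 and 15 min; DMSO-only plates used as vehicle background.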
Pol eta inh-1 – qHTS for Inhibitors of Polymerase Eta | DNA polymerase eta (Homo sapiens), Q9Y253 | recombinant Pol eta, fluorescent DNA replication assay | Potency, µM (doses to about 114 µM), without a hit: at the highest dose activity change, negative = inhibition, hits mostly inhibitors | 390,000 tested, 1.2% active | AID 588591, 2011; also: potency is read from the fitted curve at half-maximal effect; % is scaled to controls: 0 for no effect and ±100 for the full control effect
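Pol eta (10 nM) was preincubated with compounds for 15 min at room temperature, after which fluorescent replication substrate (50 nM final) was added to start the reaction. Fluorescence was read kinetically at 0 and 10 min.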
Pol beta inh – qHTS Assay for Inhibitors of DNA Polymerase Beta. P06746. Pol beta primer extension/strand displacement, fluorescence kinetic. Potency, µM (titrated, usually from 114 µM), for the others: at the highest dose activity change, negative = inhibition, usual class: inhibitors. 340,000 tested, 1.3% active. AID 485314, 2010; also: potency is read from the fitted curve at half-maximal effect; % is scaled to controls: 0 for no effect and ±100 for the full control effect
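Human Pol beta at 10 nM; strand-displacement substrate 50 nM final. Compound exposure 15 min at room temperature before start, reaction 10 min at room temperature.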
GALK confirm – Confirmation Assay for Inhibitors of Human Galactokinase (GALK) | shares compounds with Pol eta inh-1 | purified GALK, Kinase-Glo ATP depletion luminescence | Potency, µM (highest dose often 115 µM), for the others: at the highest dose activity, negative = inhibition, actives largely listed as inhibitors | 150 tested, 70% active | AID 2015, 2009
Redox cycling – Confirmatory Assay for Inhibitors of Human Galactokinase (GALK): Phenol-HRP redox assay counterscreen; shares compounds with Pol eta inh-1; Phenol red-HRP H2O2 redox cycling, absorbance 600 nm; Potency, µM (highest dose often 115 µM), for inactives: at the top dose activity change, negative = H2O2 signal, usual class: inhibitors; 150 tested, 40% active; AID 2035, 2009
HEK293 tox – Secondary Assay for Inhibitors of Human Galactokinase (GALK): HEK-293 Cell Viability Assay | shares compounds with Pol eta inh-1 | HEK-293 viability, ATP luminescence (CellTiter-Glo), 24/48 h | Potency, µM (titrated, usually from 46.1 µM), without a hit: at the top dose activity change, negative = cytotoxicity, hits mostly inhibitors | 170 tested, 10% active | AID 2547, 2010; also: potency is read from the fitted curve at half-maximal effect; % is scaled to controls: 0 for no effect and ±100 for the full control effect
Pol kappa inh-2 – qHTS for Inhibitors of Polymerase Kappa: Confirmatory Assay for Cherry-picked Compounds; shares compounds with Pol eta inh-1; purified Pol-kappa, fluorescent strand-displacement substrate; Potency, µM, hits mostly inhibitors; 920 tested, 76% active; AID 720501, 2013; also: potency is read from the fitted curve at half-maximal effect
Pol eta inh-2 – qHTS for Inhibitors of Polymerase Eta: Confirmatory Assay for Cherry-picked Compounds | Potency, µM, actives largely listed as inhibitors | AID 720502, 2013 | 2,600 tested, 64% active | shares compounds with Pol eta inh-1 | Pol eta primer extension, TAMRA/BHQ fluorescence, 10 min; also: potency is read from the fitted curve at half-maximal effect
The depositor's hits bear a star; ! = not active in a repeat; [ ] = dose if it differs, or a comment. Calls follow the shape of the dose curve; as a rule, active = well fitted curve in the direction sought with a large enough effect; inconclusive = small, poorly fitted or top-dose-only effect, or another doubt; inactive = no such curve, though single readings can be large; an effect the other way counts as inactive or inconclusive.

How did Cc1cccc(N2C(=O)NC(=O)/C(=C\c3cc(C)n(-c4sc5c(c4C#N)CCCC5)c3C)C2=O)c1C do in these assays?
POLI inh: 20µM*; WRN helicase inh: inconclusive; Pol kappa inh-1: -21%; FEN1 inhibitor: -31%; Pol eta inh-1: 20µM*; Pol beta inh: inconclusive; Pol eta inh-2: 30*

Results for O=c1cc(-c2ccc(O)c(O)c2)oc2c(C3O[C@H](CO)[C@@H](O)[C@H](O)[C@H]3O)c(O)cc(O)c12 (some centres undefined) ?
POLI inh: 28µM*; WRN helicase inh: -6%; Pol kappa inh-1: 20µM*; FEN1 inhibitor: -18%; Pol eta inh-1: inconclusive; Pol beta inh: 20µM*; Pol kappa inh-2: 19*; Pol eta inh-2: inconclusive

Results for O=[N+]([O-])c1ccc(Sc2nc3ccccc3o2)c([N+](=O)[O-])c1 ?
POLI inh: 11µM*; WRN helicase inh: inconclusive; Pol kappa inh-1: -4%; FEN1 inhibitor: -5%; Pol eta inh-1: 50µM*; Pol beta inh: 5%; Pol eta inh-2: inconclusive

What do the screens show for `Cc1ccc(N2C(=O)NC(=O)/C(=C/C=C/c3ccco3)C2=O)cc1`?
POLI inh: 11µM*; WRN helicase inh: 45µM*; Pol kappa inh-1: 20µM*; FEN1 inhibitor: inconclusive; Pol eta inh-1: inconclusive; Pol beta inh: 32µM*; Pol eta inh-2: inconclusive

How did O=C1NC(=O)N(c2ccccc2)C(=O)/C1=C/c1ccc2c(c1)Cc1ccccc1-2 do in these assays?
Pol beta inh: -9%

Results for CC(Cc1ccc(C(C)(C)C)cc1)CN1CCCCC1 (centres undefined) ?
Pol kappa inh-1: 12%[60.1 µM]

How did O=C(CCl)c1ccc(O)c(O)c1 do in these assays?
POLI inh: 12%; Pol kappa inh-1: -13%; FEN1 inhibitor: -17%

Results for COc1ccc(CCNc2nc3c(c(=O)n(C)c(=O)n3C)n2Cc2ccc(F)cc2)cc1OC ?
POLI inh: 31%; Pol kappa inh-1: -6%; FEN1 inhibitor: 1%; Pol eta inh-1: -21%; Pol beta inh: 3%

How did Cc1cc(/C=C2\C(=O)NC(=O)N(c3ccccc3)C2=O)c(C)n1-c1ccc(C(=O)O)c(Cl)c1 do in these assays?
POLI inh: inconclusive; WRN helicase inh: -9%[11.6 µM]; Pol kappa inh-1: inconclusive; FEN1 inhibitor: -6%; Pol eta inh-1: 10µM*; Pol beta inh: 22µM*; Pol kappa inh-2: 19*; Pol eta inh-2: 34*

What do the screens show for `O=c1c2ccccc2nc(-c2ccco2)n1-c1ccc(Br)cc1`?
POLI inh: 77%; WRN helicase inh: -5%; Pol kappa inh-1: 7%; FEN1 inhibitor: 0%; Pol eta inh-1: -16%; Pol beta inh: 1%

Results for Cc1ccc(N2C(=O)NC(=O)/C(=C/c3cnn(-c4ccc(C)cc4)c3)C2=O)cc1 ?
POLI inh: 3%; WRN helicase inh: -19%; Pol kappa inh-1: -19%; FEN1 inhibitor: 3%; Pol eta inh-1: 8%; Pol beta inh: 36%

How did Cc1cccc(N2C(=O)NC(=O)/C(=C\c3ccc4c(c3)CCCN4Cc3ccccc3)C2=O)c1 do in these assays?
POLI inh: inconclusive; WRN helicase inh: 237%[57.1 µM]; Pol kappa inh-1: -1%; FEN1 inhibitor: -18%; Pol eta inh-1: 22µM*; Pol beta inh: -28%; Pol eta inh-2: inconclusive

Results for O=C(Nc1ccc(Oc2ccc(Cl)cc2)c(Cl)c1)c1cc(I)cc(I)c1O ?
POLI inh: inconclusive; WRN helicase inh: -11%[11.6 µM]; Pol kappa inh-1: -25%; FEN1 inhibitor: inconclusive; Pol eta inh-1: inconclusive; Pol beta inh: 6%; Pol kappa inh-2: 13*; Pol eta inh-2: inconclusive

Results for CCN1C[C@@]2(COC)CCC(OC)[C@]34C5C[C@]6(O)[C@@H](OC)C[C@](OC(C)=O)(C([C@H](OC)C23)[C@H]14)C5[C@H]6OC(=O)c1ccc(OC)cc1 (some centres undefined) ?
Pol kappa inh-1: 15%[60.1 µM]

How did COc1ccc(N2C(=O)/C(=C/c3ccc(C)o3)C(=O)NC2=S)cc1 do in these assays?
POLI inh: 25µM*; WRN helicase inh: inconclusive; Pol kappa inh-1: -96%; FEN1 inhibitor: inconclusive; Pol eta inh-1: 13µM*; Pol beta inh: 35µM*; Pol kappa inh-2: 17*; Pol eta inh-2: 30*

Results for O=C(O)CCC(=O)NCCC1=c2ccccc2=N/C1=C\c1c(O)n(Cc2ccc(F)cc2)c(=S)[nH]c1=O ?
POLI inh: inconclusive; WRN helicase inh: 79µM*; Pol kappa inh-1: inconclusive; FEN1 inhibitor: -10%; Pol eta inh-1: 50µM*; Pol beta inh: -8%; Pol eta inh-2: inconclusive
